Hits are enriched below; roughly 2.4% of the tested compounds scored in any of these assays.
SENP8 block-1: SENP8 (human) protease inhibition. Q96LD8. recombinant SENP8, Nedd8 substrate fluorescence. inhibition, % at 20 µM. hit rate 0.64% among 360,000. AID 602440; in the data active = inhibition mostly above about 40%, no sharp cut-off; inactive = mostly below about 27%
Platelet DG rel: modulates dense granule release in human platelets; human platelet-rich plasma, SFLLRN dense granule ATP release, luminescence; inhibition, %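 (compounds screened at 7.5 µM in platelet-rich plasma)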; hit rate 0.22% among 300,000; AID 1663;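 active = mean replicate score, as percent of positive control, at or above 50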
SENP7 inh: SENP7 protease inhibition | hit rate 1.5% among 330,000 | inhibition, % at 5 µM | recombinant SENP7, Z-RLRGG-aminoluciferin luminescence, 40 min | Q9BQF6 | AID 434973;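 active = inhibition above about 50% at the single test dose, limit read from the data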;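 also: plate controls were DMSO with enzyme for no effect and no enzyme buffer wells for full effect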
Target sequence (Q9BQF6 706-1050 limits assumed): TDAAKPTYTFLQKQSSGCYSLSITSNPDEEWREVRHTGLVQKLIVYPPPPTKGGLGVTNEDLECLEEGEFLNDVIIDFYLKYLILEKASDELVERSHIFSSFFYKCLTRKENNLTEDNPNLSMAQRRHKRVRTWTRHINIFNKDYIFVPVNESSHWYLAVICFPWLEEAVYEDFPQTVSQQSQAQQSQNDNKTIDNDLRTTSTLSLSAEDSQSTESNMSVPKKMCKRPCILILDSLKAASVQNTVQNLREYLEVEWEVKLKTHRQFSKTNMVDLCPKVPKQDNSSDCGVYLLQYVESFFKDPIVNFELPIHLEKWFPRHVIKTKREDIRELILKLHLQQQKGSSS
SENP6 inh: blocks the human protease SENP6. Q9GZR1. Recombinant SENP6 catalytic domain, aminoluciferin luminescence. inhibition, % at 10 µM. hit rate 1.8% among 330,000. AID 2599;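 active = inhibition above about 50% at the single tested dose, limit read from the data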;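 also: plate controls were DMSO wells with enzyme for no effect and DMSO wells lacking enzyme for full effect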
SENP8 block-2: blocks the human protease SENP8. inhibition, % at 10 µM. hit rate 1.2% among 330,000. purified SENP8, Z-RLRGG-aminoluciferin cleavage, luminescence. AID 2540. Q96LD8; in the data active = inhibition above about 50%
Starred values were filed as active, the others as inactive; i = inactive; nt = no result shown.

SMILES | SENP8 block-1 | Platelet DG rel | SENP7 inh | SENP6 inh | SENP8 block-2
COc1ccc(NC(=O)CCS(=O)(=O)c2ccc3nc(C)sc3c2)cc1OC | 1 | 74* | -3 | -17 | -1
Cc1cc(C(=O)N/N=C/c2cc(N=Nc3ccccc3)ccc2O)n[nH]1 | 41* | -10 | nt | nt | nt
O=C(O)c1ccc(S(=O)(=O)/N=C2\C=C(Nc3ccccc3F)C(=O)c3ccccc32)cc1 | 88* | 22 | 65* | 98* | 96*
O=C(Nc1cccc(Cl)c1)c1cc(N=Nc2ccc([N+](=O)[O-])cc2Cl)ccc1O | 43* | -5 | 7 | -1 | 14
Cc1cc(NC(=S)Nc2cccc3ccccc23)n[nH]1 | -138 | 2 | 5 | -4 | -11
CC(=O)Nc1ccc(SCC(=O)O)cc1 | 4 | 14 | -6 | -7 | -12
O=C(Nc1nsc(-c2ccccc2)n1)c1ccc(F)cc1 | -10 | -2 | 4 | 16 | -9
NS(=O)(=O)c1ccc(Sc2ccc3ccccc3c2)nc1 | 3 | -36 | -11 | -7 | -7
Cc1cccc(NC(=O)/C(C#N)=C/c2ccc(Cl)cc2)n1 | 7 | 11 | -3 | 5 | -3
Oc1ccc2ccccc2c1C=NCc1ccccc1 | 6 | 4 | 14 | 60* | 14
O=c1c(=NNc2ccccc2Cl)c(=O)c2ccccc12 | 40* | nt | nt | nt | nt
CC1=NN(c2nc(-c3ccc(C)cc3)cs2)C(=O)C1N=Nc1cccc(O)c1 (configuration not stated) | 36* | -3 | -2 | -7 | 8
CCCCC(=O)OCC(=O)C1(O)Cc2c(O)c3c(c(O)c2C(OC2CC(NC(=O)C(F)(F)F)C(O)C(C)O2)C1)C(=O)c1c(OC)cccc1C3=O (configuration not stated) | 45* | nt | nt | nt | nt
CC1CCCCN1Cc1nc2c(c(=O)n(C)c(=O)n2C)n1CCCc1ccccc1 (configuration not stated) | 9 | 56* | 6 | -15 | 1
Cc1nc2ccc(-c3nc4ccccc4[nH]3)cc2[nH]1 | -188 | 3 | 49 | 57* | 16
CN(C)c1ccc(N=Nc2ccccc2C(=O)OCC(=O)N2CCCC2)cc1 | 36 | -4 | -8 | -21 | -14
Cn1c(=O)c2c(nc(CN3CCCCC3)n2CCCc2ccccc2)n(C)c1=O | 26 | 2 | -13 | 1 | -9
NNC(=O)c1ccc2nc(-c3ccc(Br)cc3)cn2c1 | -352 | 2 | -9 | 2 | -7
Cn1cccc1/C=C1\SC(=Nc2ccc(O)cc2)NC1=O | 14 | 3 | 4 | 0 | -11
O=C1c2ccccc2C(=O)c2c1ccc(O)c2O | 29 | nt | nt | nt | nt
CN1C=CC=C/C1=C1\SC(=S)N(c2ccccc2)C1=O | 44* | 5 | 12 | 14 | 6
Oc1cccc(Nc2ncnc3ccccc23)c1 | -5 | -2 | 11 | 3 | -1
CCN1CCN(c2ccc(NC(=O)c3ccc4c(c3)[nH]c(=O)n4Cc3ccc(F)cc3)cc2)CC1 | 12 | -12 | 7 | 14 | -5
O=S(=O)(Nc1ncccn1)c1ccc(NC(=S)Nc2ccc(Cl)cc2)cc1 | 39 | -9 | 0 | 70* | -2
O=c1[nH]c(CCl)nc2cc(-c3ccc(F)cc3)sc12 | -2 | -18 | 47 | 89* | 79*
SMILES | SENP8 block-1 | Platelet DG rel | SENP7 inh | SENP6 inh | SENP8 block-2
COc1ccc2c(c1)OC/C(=C/c1cccs1)C2=O | -6 | 5 | 96* | 94* | 89*
CN(C)c1ccc(NC(=O)CSc2nnc(-c3ccco3)c(-c3ccco3)n2)cc1 | 46* | -18 | 4 | 31 | 8
COc1cccc2c1C(=O)c1c(O)c3c(c(O)c1C2=O)C[C@@](O)(C(=O)CO)C[C@@H]3O[C@H]1C[C@H](N)[C@@H](O)[C@H](C)O1 | 52* | 1 | 10 | 9 | 5
O=C(Nc1ccncc1)c1ccc2ccccc2c1 | 17 | 5 | 16 | -14 | -10
COc1cc(NC(=S)N2CCN(C/C=C/c3ccccc3)CC2)cc(OC)c1 | 0 | 57* | -6 | -26 | -1
Cc1nn(Cc2ccc(Cl)cc2)c(C)c1NC(=O)Cn1nc([N+](=O)[O-])c(Cl)c1C | 17 | 4 | -5 | -3 | -5
COc1ccc(NC(=O)CNC(=O)CC23CC4CC(CC(C4)C2)C3)c(OC)c1 | -4 | nt | -7 | -6 | -1
O=C(/C=C/Nc1ccccc1O)c1ccco1 | -37 | 13 | 85* | 89* | 77*
Nc1nc(-c2ccccc2)c(N=Nc2cccnc2)s1 | 48* | 23 | -7 | -28 | -9
CC(C)(C)N(Cc1ccccc1)C(=O)CN1C(=O)NC2(CCCCCC2)C1=O | 10 | nt | 1 | 4 | -7
O=C1CSC(=S)N1/N=C/c1ccc(O)c(O)c1O | 53* | -1 | 8 | -2 | 8
CN(C)/N=C/C=C1\CC/C(=C\c2ccc(F)c(F)c2)C1=O | 52* | 2 | -9 | 5 | -5
Brc1csc(/C=N/Nc2nc3ccccc3s2)c1 | -80 | 6 | 76* | 37 | 57*
O=C(CCN1C(=O)S/C(=C/c2ccc(F)cc2)C1=O)Nc1ccc(O)c(C(=O)O)c1 | -268 | 20 | -2 | 4 | -2

Screening data: PubChem BioAssay, several laboratories
